Measurements as given in PubChem BioAssay (NCATS).
Records with an inconclusive call do not appear. The source made the active and inactive calls. Unless noted, calls follow the shape of the dose curve; as a rule, active = well fitted curve in the direction sought with a large enough effect; inconclusive = small, poorly fitted or top-dose-only effect, or another doubt; inactive = no such curve, though single readings can be large; an effect the other way counts as inactive or inconclusive.

Assays:
[1] = Cell Viability - BJ (AID 421; calls by dose curve;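 also: potency is read from the fitted curve at half-maximal effect; cells exposed to compound for 40 hours at 37 °C before readout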); settings: BJ fibroblast viability, qHTS
In short: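 Quantitative HTS: ATP depletion in BJ cells after 40 hr compound exposure in complete culture medium, detected with CellTiter-Glo; AC50 from standard Hill fits.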

[2] = Cell Viability - Jurkat (AID 426;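 active = dose-dependent loss of cell ATP signal giving a full or clear fitted curve, ranked by lower potency value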;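 also: potency is read from the fitted curve at half-maximal effect; cells exposed to compound for 40 hours at 37 °C before ATP read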); settings: qHTS
In short: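 Luminescent ATP read-out (CellTiter-Glo, 20 min at room temperature) after 40 hr compound exposure at 37 °C of Jurkat E6-1 cells, 5000/well. Decreased ATP taken as cytotoxicity; AC50 from standard Hill equation.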

[3] = Cell Viability - Hek293 (AID 427;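 active = compounds whose dose-response curve shows a full or clear partial loss of cell viability, called from curve shape rather than a numeric limit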;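 also: potency is read from the fitted curve at half-maximal effect; cells exposed to compound for 40 hours at 37 °C before reading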); settings: qHTS
In short: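 AC50 values derive from Hill-modelled concentration-response of ATP-based luminescence, normalized between DMSO-only and 100 uM tamoxifen controls. Cells were exposed in complete culture medium for 40 hr at 37 °C before detection.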

[4] = Cell Viability - HepG2 (AID 433; calls by dose curve;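 also: potency is read from the fitted curve at half-maximal effect; potency for ATP loss meaning cytotoxicity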); settings: qHTS
In short: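 Cytotoxicity is scored as loss of intracellular ATP in HepG2 cells exposed to compounds for 40 h. Concentration-response curves, normalized to DMSO and 100 uM tamoxifen, give AC50 values.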

[5] = Cell Viability - SK-N-SH (AID 435; calls by dose curve; also: potency is read from the fitted curve at half-maximal effect); settings: SK-N-SH neuroblastoma cell viability qHTS
In short: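 Cells seeded at 1500 per well and incubated 5 hr at 37 °C. Compound added, then 40 hr at 37 °C. CellTiter-Glo added, 20 min at room temperature, luminescence read.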

[6] = molecular target: Mitogen-activated protein kinase 10 (Mus musculus) (UniProt Q61831); assay: JNK3 AlphaScreen Assay (AID 530; active = well fitted curve in either direction with a large enough effect, not every such curve was filed as active;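 also: kinase came from lysate of stimulated human HepG2 cells; signal reports phosphorylation of biotinylated GST-cJun 1-79 at Ser73 with 10 µM ATP; % is scaled to controls: 0 for no effect and ±100 for the full control effect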); settings: JNK3 lysate, c-Jun phosphorylation; series mostly up to 57.1 µM
In short: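 Kinase buffer: 20 mM Tris-HCl pH 7.6, 10 mM MgCl2, 1 mM DTT, 0.1 mM Na3VO4, 0.01% Tween-20; ATP 10 uM. Substrate biotin-GST-cJun(1-79), enzyme from activated HepG2 lysates. Detection by Ser73 phospho-antibody AlphaScreen.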

[7] = Cell Viability - N2a (AID 540); settings: N2a mouse neuroblastoma cell viability; activity change, negative = cytotoxicity: at 92.2 µM (top of the series);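 also: plate controls were DMSO alone for no effect and tamoxifen control for full effect; nearly all actives have a fitted effect of over 45% in size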
In short: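 N2a mouse neuroblastoma, 1500 cells/well, 5 hr settle; compound 40 hr, 37 °C; CellTiter-Glo 20 min RT; luminescence; Hill-fit AC50.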

[8] = Cell Viability - NIH 3T3 (AID 541); settings: NIH 3T3 cell viability, qHTS; activity change, negative = cytotoxicity: at 92.2 µM (top of the series);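 also: plate controls were DMSO alone for no effect and tamoxifen positive control for full effect; nearly all actives have a fitted effect of over 25% in size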
In short: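 qHTS format; 40 hr compound exposure, 37 °C; CellTiter-Glo luminescence (cellular ATP) read-out after 20 min at RT. Decrease in ATP = cytotoxicity; AC50 from standard Hill fit.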

[9] = Cell Viability - HUV-EC-C (AID 542); settings: HUV-EC-C endothelial cell viability, qHTS; series mostly up to 92.2 µM; also: % is scaled to controls: 0 for no effect and ±100 for the full control effect; nearly all actives have a fitted effect of over 35% in size
In short: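 Luminescent ATP read-out (CellTiter-Glo, 20 min room temperature) after 40 hr compound treatment of HUV-EC-C cells at 37 °C. Concentration-response data fitted with the standard Hill equation to give AC50; tamoxifen and doxorubicin served as positive controls.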

[10] = Cell Viability - H-4-II-E (AID 543); settings: H-4-II-E rat hepatoma viability; series mostly up to 92.2 µM; also: % is scaled to controls: 0 for no effect and ±100 for the full control effect; nearly all actives have a fitted effect of over 35% in size
In short: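 qHTS, rat hepatoma H-4-II-E, 1500 cells/well; 40 hr compound exposure, 37 °C; CellTiter-Glo ATP luminescence after 20 min RT; AC50 by standard Hill fit.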

[11] = Cell Viability - SH-SY5Y (AID 544); settings: SH-SY5Y neuroblastoma cell viability; viability change, negative = cytotoxic: at 92.2 µM (top of the series); also: nearly all actives have a fitted effect of over 55% in size
In short: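 SH-SY5Y, 1500 cells/well, 5 hr pre-incubation 37 °C; cpd 40 hr 37 °C; CellTiter-Glo 20 min RT; luminescence (ATP) read. qHTS concentration-response, Hill fit → AC50. Tamoxifen, doxorubicin as positive controls.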

[12] = Cell Viability - Renal Proximal Tubule (AID 545); settings: renal proximal tubule cells viability, primary cells of rat origin; series mostly up to 91.7 µM; also: nearly all actives have a fitted effect of over 40% in size
In short: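 Cytotoxicity is scored as a concentration-dependent drop in cellular ATP in primary rat renal proximal tubule cells exposed for 40 hr. AC50 derives from Hill modelling.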

[13] = Cell Viability - Mesenchymal (AID 546); settings: mesenchymal cells viability, qHTS; series mostly up to 91.7 µM;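 also: cells exposed to compound for 40 hours before reading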
In short: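 CellTiter-Glo luminescence (intracellular ATP, 20 min room temperature) after 40 hr compound exposure at 37 °C of 1000 glomerulus-derived human kidney mesenchymal cells/well; AC50 values obtained by fitting qHTS concentration-response data to the Hill equation.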

[14] = Cellular Toxicity (caspase-3) HepG2 (AID 654); settings: HepG2 caspase-3 activation, luminescence; series mostly up to 92.2 µM;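 also: cells exposed to compound for 16 hours before reading; 0% = DMSO alone and 100% = caspase signal from 100 µM tamoxifen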
In short: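 Luminescent Caspase-Glo 3/7 readout after 16 hr compound exposure of human hepatocellular carcinoma HepG2 cells at 37 °C; qHTS concentration-response, normalized DMSO = 0%, 100 uM tamoxifen = 100%; AC50 by standard Hill equation.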

[15] = Cellular Toxicity (caspase-3) Jurkat (AID 655); settings: Jurkat caspase-3 activation, luminescence; caspase-3 activation: at 92.2 µM (top of the series), DMSO = 0%, tamoxifen = 100%;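 also: cells exposed to compound for 16 h at 37 °C before reading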
In short: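 Caspase 3/7 activation is scored as increased luminescence in Jurkat cells cultured with compound for 16 hours in complete medium. AC50 values come from Hill fits of qHTS concentration-response data normalized to DMSO and 100 uM tamoxifen controls.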

[16] = Cellular Toxicity (caspase-3) HUV-EC-C (AID 656); settings: HUV-EC-C cells, caspase-3 activation (apoptosis), vehicle = 0, 100 µM tamoxifen = 100%; series mostly up to 92.2 µM
In short: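 Read-out: luminescence proportional to caspase 3/7 activity, measured 20 min after adding Caspase-Glo 3/7 reagent. Cells (HUV-EC-C) had received compound for 16 hr at 37°C. Increases relative to DMSO and 100 uM tamoxifen gave concentration-response AC50 values.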

[17] = Cellular Toxicity (caspase-3) SHSY5Y (AID 657); settings: SH-SY5Y caspase-3 activation, DMSO zero, 10 µM staurosporine = 100%; series mostly up to 91.7 µM;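 also: cells exposed to compound for 16 hours at 37 °C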
In short: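 Cells plated and incubated 5 h at 37 °C, dosed over a concentration range, incubated 16 h, then given Caspase-Glo 3/7 reagent for 1 h at room temperature before luminescence reading. Staurosporine (10 uM) defined full stimulation.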

[18] = Cellular Toxicity (caspase-3) BJ (AID 658); settings: BJ fibroblasts, luminescence, normalized: DMSO 0%, staurosporine 100%; series mostly up to 91.7 µM
In short: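 Caspase-Glo 3/7 luminescence, read 1 hr after reagent at room temperature, in normal BJ fibroblasts exposed 16 hours at 37 °C. AC50 values from Hill-equation concentration-response, scaled between DMSO basal and 10 uM staurosporine as 100%.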

[19] = Cellular Toxicity (caspase-3) MRC-5 (AID 659); settings: MRC-5 cells, luminescence, normalized: DMSO 0%, 10 µM staurosporine 100%; series mostly up to 91.7 µM
In short: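 Luminescent Caspase-Glo 3/7 read-out (1 h, room temperature) after a 16 h, 37 °C compound exposure of MRC-5 lung fibroblasts at 1500 cells/well. Concentration-response AC50 from Hill equation; 0% DMSO, 100% 10 uM staurosporine.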

[20] = Cell Viability - MRC5 (AID 434; calls by dose curve;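 also: potency is read from the fitted curve at half-maximal effect; cells exposed to compound for 40 hours at 37 °C; potency reflects cytotoxicity seen as loss of intracellular ATP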); settings: MRC5 lung fibroblast viability, qHTS
In short: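 AC50 values come from Hill-equation fits of intracellular ATP loss, measured by CellTiter-Glo luminescence. Normal lung fibroblasts (MRC5) had 40 hr compound treatment at 37 C, normalized between DMSO and 100 uM tamoxifen.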

CCCCOCCOCCSC#N
inactive: Potency [1] > 92 µM | Potency [2] > 92 µM | Potency [3] > 92 µM | Potency [4] > 92 µM | Potency [5] > 92 µM | outcome [6] | activity change, negative = cytotoxicity [7] 0.328% | Potency [8] | Potency [9] | Potency [10] | Potency [11] | Potency [12] | Potency [13] | Potency [14] | caspase-3 activation [15] 1.11% | outcome [16] | outcome [17] | outcome [18] | outcome [19]

O=C(O[C@@H](C(=O)O)[C@@H](OC(=O)c1ccccc1)C(=O)O)c1ccccc1
inactive: Potency [1] > 92 µM | Potency [2] > 92 µM | Potency [3] > 92 µM | Potency [4] > 92 µM | Potency [20] > 92 µM | activity change, negative = cytotoxicity [7] 4.68% | Potency [8] | Potency [9] | Potency [10] | Potency [11] | Potency [12] | Potency [13] | Potency [14] | caspase-3 activation [15] 1.56% | outcome [16] | outcome [17] | outcome [18] | outcome [19]

CC(C)(O)CCC(C)(C)O
inactive: Potency [1] > 92 µM | Potency [3] > 92 µM | Potency [4] > 92 µM | Potency [20] > 92 µM | Potency [5] > 92 µM | outcome [6] | activity change, negative = cytotoxicity [7] 3.94% | Potency [8] | Potency [9] | Potency [10] | Potency [11] | Potency [12] | Potency [13] | Potency [14] | caspase-3 activation [15] 0.189% | outcome [16] | outcome [17] | outcome [18] | outcome [19]

CCCCOCCOCCOCCCC
inactive: Potency [1] > 92 µM | Potency [3] > 92 µM | Potency [4] > 92 µM | Potency [20] > 92 µM | Potency [5] > 92 µM | outcome [6] | activity change, negative = cytotoxicity [7] 3.3% | Potency [8] | Potency [9] | Potency [10] | Potency [11] | Potency [12] | Potency [13] | Potency [14] | caspase-3 activation [15] 0.193% | outcome [16] | outcome [17] | outcome [18] | outcome [19]

c1ccc2[nH]cnc2c1
inactive: Potency [1] > 92 µM | Potency [3] > 92 µM | Potency [4] > 92 µM | Potency [20] > 92 µM | Potency [5] > 92 µM | outcome [6] | activity change, negative = cytotoxicity [7] -1.37% | Potency [8] | Potency [9] | Potency [10] | Potency [11] | Potency [12] | Potency [13] | Potency [14] | caspase-3 activation [15] 1.18% | outcome [16] | outcome [17] | outcome [18] | outcome [19]

CC/C=C1/OC(=O)c2ccccc21
inactive: Potency [1] > 92 µM | Potency [3] > 92 µM | Potency [4] > 92 µM | Potency [20] > 92 µM | Potency [5] > 92 µM | outcome [6] | activity change, negative = cytotoxicity [7] 3.1% | Potency [8] | Potency [9] | Potency [10] | Potency [11] | Potency [12] | Potency [13] | Potency [14] | outcome [16] | outcome [17] | outcome [18] | outcome [19]

Nc1ccc(Cl)cc1[N+](=O)[O-]
inactive: Potency [1] > 92 µM | Potency [3] > 92 µM | Potency [4] > 92 µM | Potency [20] > 92 µM | Potency [5] > 92 µM | outcome [6] | activity change, negative = cytotoxicity [7] -24.6% | Potency [8] | Potency [9] | Potency [10] | Potency [11] | Potency [12] | Potency [13] | caspase-3 activation [15] -0.00309% | outcome [16] | outcome [17] | outcome [19]

Cc1ccccc1C#N
inactive: Potency [1] > 92 µM | Potency [3] > 92 µM | Potency [4] > 92 µM | Potency [20] > 92 µM | Potency [5] > 92 µM | Potency [8] | Potency [9] | Potency [10] | Potency [12] | Potency [13] | Potency [14] | caspase-3 activation [15] 0.133% | outcome [16] | outcome [17] | outcome [18] | outcome [19]

Clc1ccccn1
inactive: Potency [1] > 92 µM | Potency [3] > 92 µM | Potency [4] > 92 µM | Potency [20] > 92 µM | Potency [5] > 92 µM | outcome [6] | Potency [8] | Potency [9] | Potency [10] | Potency [11] | Potency [12] | Potency [13] | Potency [14] | caspase-3 activation [15] -1.1% | outcome [16] | outcome [17] | outcome [18]

O=[N+]([O-])c1ccc2nc[nH]c2c1
inactive: Potency [1] > 92 µM | Potency [3] > 92 µM | Potency [4] > 92 µM | Potency [5] > 92 µM | outcome [6] | activity change, negative = cytotoxicity [7] 4.31% | Potency [8] | Potency [9] | Potency [10] | Potency [11] | Potency [12] | Potency [13] | Potency [14] | caspase-3 activation [15] 0.964% | outcome [16] | outcome [17]

CC(C)CO
inactive: Potency [1] > 92 µM | Potency [3] > 92 µM | Potency [4] > 92 µM | Potency [20] > 92 µM | Potency [5] > 92 µM | outcome [6] | activity change, negative = cytotoxicity [7] 3.29% | Potency [9] | Potency [10] | Potency [11] | Potency [12] | Potency [13] | Potency [14] | caspase-3 activation [15] -0.38% | outcome [16] | outcome [17] | outcome [18] | outcome [19]

O=C(O)CCSSCCC(=O)O
inactive: Potency [1] > 92 µM | Potency [3] > 92 µM | Potency [4] > 92 µM | Potency [20] > 92 µM | Potency [5] > 92 µM | outcome [6] | activity change, negative = cytotoxicity [7] 1.39% | Potency [8] | Potency [9] | Potency [10] | Potency [11] | Potency [12] | Potency [13] | Potency [14] | caspase-3 activation [15] 0.0924% | outcome [16] | outcome [17] | outcome [18] | outcome [19]

C=Cc1ccccc1C=C
inactive: Potency [1] > 92 µM | Potency [3] > 92 µM | Potency [4] > 92 µM | Potency [20] > 92 µM | Potency [5] > 92 µM | outcome [6] | activity change, negative = cytotoxicity [7] 7.3% | Potency [9] | Potency [10] | Potency [11] | Potency [12] | Potency [13] | Potency [14] | caspase-3 activation [15] -0.124% | outcome [16] | outcome [17] | outcome [18]
